# Article PMC4336329 (PLoS ONE, 2015)
# In all, about 310,000 compounds went through this assay and about 2,200 (0.71%) showed an effect of 50% or more. Effects have a minus sign here. Shown is part of a subset that was picked to be rich in strong results.
# Target: human ether-à-go-go-related gene (hERG) potassium channel (human, UniProt Q12809)
# Experiment: primary screen, population patch clamp on CHO cells stably expressing hERG; higher = less effect of the substance
# Chain of human ether-à-go-go-related gene (hERG) potassium channel (Q12809 whole entry, looked up): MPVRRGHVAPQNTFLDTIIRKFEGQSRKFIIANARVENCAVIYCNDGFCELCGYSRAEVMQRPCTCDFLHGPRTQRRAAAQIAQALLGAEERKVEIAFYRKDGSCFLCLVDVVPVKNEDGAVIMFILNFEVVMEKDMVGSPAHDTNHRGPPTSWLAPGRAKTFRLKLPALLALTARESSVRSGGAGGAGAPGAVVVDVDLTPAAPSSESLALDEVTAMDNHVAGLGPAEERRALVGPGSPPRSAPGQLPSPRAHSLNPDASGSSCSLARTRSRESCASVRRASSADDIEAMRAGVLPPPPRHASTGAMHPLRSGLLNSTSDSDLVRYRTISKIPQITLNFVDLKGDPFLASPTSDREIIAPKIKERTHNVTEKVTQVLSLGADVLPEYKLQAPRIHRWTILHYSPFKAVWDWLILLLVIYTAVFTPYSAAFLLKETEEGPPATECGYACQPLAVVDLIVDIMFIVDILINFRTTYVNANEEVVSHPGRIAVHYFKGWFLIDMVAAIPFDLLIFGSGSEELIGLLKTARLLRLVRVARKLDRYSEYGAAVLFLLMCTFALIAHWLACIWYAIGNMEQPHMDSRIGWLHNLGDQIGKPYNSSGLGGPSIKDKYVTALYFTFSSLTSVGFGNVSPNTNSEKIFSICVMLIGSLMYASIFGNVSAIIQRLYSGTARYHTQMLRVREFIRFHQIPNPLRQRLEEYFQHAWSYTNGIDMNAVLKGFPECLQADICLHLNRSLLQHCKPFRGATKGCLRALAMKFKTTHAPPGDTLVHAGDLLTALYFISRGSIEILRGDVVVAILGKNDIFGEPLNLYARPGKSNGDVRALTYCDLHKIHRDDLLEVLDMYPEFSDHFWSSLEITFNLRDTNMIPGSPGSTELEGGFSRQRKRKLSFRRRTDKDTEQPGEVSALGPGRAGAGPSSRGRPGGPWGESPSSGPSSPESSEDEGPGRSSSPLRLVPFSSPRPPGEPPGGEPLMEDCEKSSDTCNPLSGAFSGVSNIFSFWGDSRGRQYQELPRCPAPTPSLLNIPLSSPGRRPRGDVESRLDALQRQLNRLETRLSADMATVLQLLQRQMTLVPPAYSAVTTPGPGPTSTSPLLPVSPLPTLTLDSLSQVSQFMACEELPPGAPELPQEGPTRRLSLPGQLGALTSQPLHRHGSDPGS
row,SMILES,"hERG current change (%, negative = inhibition) at 1uM [%]"
1,Cc1sc2ncn(Cc3ccccc3F)c(=O)c2c1C,1.65
2,COc1ccc(Cc2nnc(SCC(=O)Nc3ccc(C)c(Cl)c3)[nH]c2=O)cc1,5.51
3,CCC(C)(C)n1nnnc1C(c1ccncc1)N1CCC(C)CC1 (centres unmarked),-0.168
4,CCN(CC)CCNC(=O)c1cn(CC)c2ccc(S(=O)(=O)N(C)C3CCCCC3)cc2c1=O,9.42
5,CCc1cc2c(=O)n(Cc3ccco3)c(SCC(=O)NC3CCS(=O)(=O)C3)nc2s1 (centres unmarked),-29.7
6,COc1ccc(OCc2cc(C(=O)NCC(C)(C)N3CCOCC3)no2)c(Cl)c1,0.582
7,COc1ccc(N2CCN(Cc3nc(N)nc(Nc4ccccc4OC)n3)CC2)cc1,-14.5
8,Cc1ccc(S(=O)(=O)N2CCN(C(=O)CN3CCCSc4ccccc43)CC2)cc1,3.85
9,COc1cccc(CC2(CO)CCCN(Cc3ccc(OC)c(C)c3OC)C2)c1 (centres unmarked),-80.2
10,CC(=O)Nc1ccc(CN2CCC(n3nccc3NC(=O)CCc3ccccc3)CC2)cc1,11.7
11,COc1cc2c(cc1OC)C(COc1cc(C)cc(C)c1)N(C(C)=O)CC2 (centres unmarked),2.4
12,COc1ccc(NC(=O)CN2CCN(CC(=O)Nc3ccc(OC)cc3)CC2)cc1,-85.6
13,Cc1cc(CN2CCCC(CNC(=O)c3ccc(F)cc3)C2)cc(C)c1O (centres unmarked),-14.5
14,COc1ccc(-c2nc(-c3cccs3)c(-c3cccs3)[nH]2)cc1OC,20.3
15,Cc1cc(=O)[nH]c(/N=C(\N)Nc2ccc(SC(F)F)cc2)n1,1.96
16,O=C(CN1CCN(CC(=O)Nc2ccc(-c3ccccc3)cc2)CC1)Nc1ccc(F)cc1,-13.7
17,O=C(CN1CCN(Cc2ccc3c(c2)OCO3)CC1)Nc1ccc2c(c1)OCO2,-64.3
18,Cc1ccccc1N1CCN(C2CCCN(C(=O)c3cc(CC(C)C)nn3C)C2)CC1 (centres unmarked),5.95
19,CCOC(=O)C1(CC2CCCCO2)CCN(Cc2c(C)cc(C)cc2-n2cccn2)CC1 (centres unmarked),-84.1
20,O=C(Nc1ccc(C(=O)N2CCOCC2)cc1)c1cccs1,20.3
21,C/C=C(/C)C(=O)OC1c2c(ccc3ccc(=O)oc23)OC(C)(C)C1OC(C)=O (centres unmarked),-36.9
22,CCCCN(C)CCN1C(=O)C2C(C(=O)Nc3ccc(C)cc3)C3C=CC2(O3)C1C(=O)NC1CCCCC1 (centres unmarked),15.1

row,SMILES,"hERG current change (%, negative = inhibition) at 1uM [%]"
1,COc1ccc(CCNC(=O)c2[nH]c(C)c(C(C)=O)c2C)cc1,10.9
2,COC(=O)c1ccc(CN2CCCC(C(=O)c3ccccc3OC)C2)cc1 (centres unmarked),-6.6
3,COC/C=C/C1=CC2=CC(=O)C(C)(OC(=O)c3cnc4ccccc4n3)C(=O)C2=CN1C1CC1 (centres unmarked),9.57
4,CCN1CCN(c2nc3c(c(=O)[nH]c(=O)n3C)n2Cc2ccccc2)CC1,1.8
5,COc1ccc(C(=O)N2CCC(C(=O)c3c(C)cc(C)cc3C)CC2)cc1,-8.27
6,CCCN(C(=O)CSc1nnc2ccccn12)C1CCS(=O)(=O)C1 (centres unmarked),10.4
7,O=C(COC(=O)CCc1ccccc1)NCc1ccccc1,12.3
8,CN1CCN(c2ccc(Cl)cc2NC(=O)CCN2C(=O)c3ccccc3C2=O)CC1,6.75
9,CC1CCCC(C)N1c1nnc(N)s1 (centres unmarked),10.6
10,O=C(Nc1c(-c2ccc(F)cc2)nc2ccccn12)c1ccc(F)cc1,-4.64
11,CC(C)(C)OC(=O)N1CCC(Cc2cc(-c3cccc(Br)c3)no2)(C(=O)O)CC1,-14
12,CCOC(=O)C1(CCOC)CCN(Cc2ccc(C(=O)OC)cc2)CC1,0.201
13,O=C(/C=C/c1ccc(Cl)cc1)N1CCN(c2ccccc2[N+](=O)[O-])CC1,-33.6
14,N#Cc1ccc(NC(=O)c2cc(S(=O)(=O)N3CCOCC3)ccc2N2CCCC2)cc1,-58.9
15,O=C(COc1ccc(Cl)cc1)N1CCN(Cc2ccc([N+](=O)[O-])cc2)CC1.O=C(O)C(=O)O,-76.4
16,Nc1[nH]c(N=NC(=O)c2ccccc2)c2ccccc12,10.1
17,CCN(CC1CCCN(CCc2cccc(OC)c2)C1)C(=O)c1ccc(COC)o1 (centres unmarked),-51.1
18,S=C(N/N=C/c1cccc2ccccc12)Nc1cccc(Cl)c1,11.3
19,Cc1ccsc1C(=O)C1CCCN(Cc2cnc(N)nc2)C1 (centres unmarked),4.23
20,Cc1nc2nc(C)c(CCC(=O)NC3CCCCC3)c(C)n2n1,9.07
21,O=c1cc(CS(=O)(=O)c2ccccc2)nc(-c2ccncc2)[nH]1,11.3
22,CN1CCCN(C(=O)c2ccc(Cl)s2)CC1,-50.5

row,SMILES,"hERG current change (%, negative = inhibition) at 1uM [%]"
1,Cc1c(C)c2cc(Cl)c(O)c(CN(C)C)c2oc1=O,15.4
2,CCCCCCCCCCCCCCCC[n+]1cccc2ccccc21.[I-],-23
3,COc1ccc(Cl)cc1Nc1nc(-c2sc(NC(=O)CC(C)C)nc2C)cs1,11.1
4,CCn1c(/C=C/Nc2ccccc2)[n+](CC)c2ccc(Cl)cc21.[I-],-82.8
5,CCOc1ccc(NC(=O)CN2CCN(S(=O)(=O)c3ccc(Cl)cc3)CC2)cc1,10.8
6,CC(NC(=O)C(=O)NCCN1CCN(C(=O)c2ccc([N+](=O)[O-])cc2)CC1)c1ccccc1 (centres unmarked),-67.8
7,O=C(Cn1nc(-c2ccccc2)ccc1=O)Nc1ccc(-n2cnnn2)cc1,9.23
8,OCC1(Cc2ccccc2)CCCN(Cc2cn[nH]c2-c2ccccc2)C1 (centres unmarked),6.96
9,Cc1ccc(N(CC(O)CN2CCOCC2)S(=O)(=O)c2ccc([N+](=O)[O-])cc2)cc1 (centres unmarked),-49.1
10,CCOC(CNC(=O)Cn1nc(C)c2ccccc21)OCC,8.42
11,CSc1ccc(C(=O)C2CCCN(Cc3cnc(SC)nc3)C2)cc1 (centres unmarked),-33.7
12,Cl.N=c1n(CCN2CCCCC2)c2ccccc2n1CC(O)c1cccc(Br)c1 (centres unmarked),-41.7
13,COc1cccc(OC)c1CN1CCCC(C(=O)c2ccccc2SC)C1 (centres unmarked),-37.8
14,O=C(Nc1ccc(SC(F)F)cc1)C12CCC(CC1)C2,5.66
15,CC(=O)Nc1ccc(C(=O)Nc2nc(-c3cc(C)n(Cc4ccccc4)c3C)cs2)cc1,11.3
16,C=CCSc1nnc(Cn2c(=O)sc3ccccc32)n1C,-6.54
17,CCOc1ccc(CNCCc2ccc3c(c2)OCO3)cc1,-52.6
18,COc1ccc2c(c1)c(C(=O)C(C)N1CCCCC1)c(C)n2C (centres unmarked),16.9
19,O=C(NCc1ccco1)C1CCCN(S(=O)(=O)c2cc(Cl)ccc2Cl)C1 (centres unmarked),2.52
20,Cc1ccc(-n2cccn2)c([C@@H]2C[C@H]3CN(C)C(=O)[C@]34CCCN24)c1,-15
21,Cn1c(CN2CCN(C(=O)c3ccc(F)cc3)CC2)nc2cc([N+](=O)[O-])ccc21,-59.1
22,COc1ccc(-c2coc3c(CN4CCOCC4)c(O)ccc3c2=O)cc1,0.432

row,SMILES,"hERG current change (%, negative = inhibition) at 1uM [%]"
1,COc1cc(CN2CCN(Cc3ccc([N+](=O)[O-])cc3)CC2)c([N+](=O)[O-])cc1OC.O=C(O)C(=O)O,-25.4
2,CC(C)CN1CCN(Cc2cccn2-c2ccccn2)CC1CCO (centres unmarked),-18.8
3,O=C(c1cncc(Br)c1)N1CCN(c2ccc([N+](=O)[O-])cc2)CC1,-62.2
4,Cc1ccc(OCCNS(=O)(=O)c2ccc(N3CCCC3=O)cc2)cc1,7.63
5,CC(NC(=O)c1ccc2c(c1)OCCO2)c1ccc(S(N)(=O)=O)cc1 (centres unmarked),-3.42
6,OCC1(CCc2ccccc2)CCCN(CCCC(F)(F)F)C1 (centres unmarked),-13.2
7,Cn1c(=O)cc(OCCCC(=O)Nc2ccc3c(c2)OCCO3)c2ccccc21,17.2
8,CCOC(=O)N1CCN(C(=O)c2ccc([N+](=O)[O-])cc2Cl)CC1,6.8
9,COc1ccc(OC)c(-c2cc(C(=O)NCc3ccc(Cl)cc3)no2)c1,12.1
10,COc1ccc(CN2CCC(n3nccc3NC(=O)C3CCCC3)CC2)cc1,-47.4
11,CN(C)c1ccc(/C=C(/NC(=O)c2ccccc2)C(=O)NCCCn2ccnc2)cc1,16.1
12,O=C(c1ccc2c(c1)OCO2)C1CCCN(Cc2ccc3cccc(F)c3n2)C1 (centres unmarked),-81.5
13,OCCN(Cc1nc(-c2ccc3c(c2)OCO3)no1)Cc1cccs1,7.42
14,O=C(/C=C/c1ccc(F)cc1)NC(=S)Nc1ccccc1O,13.6
15,CC1CN(S(=O)(=O)c2ccc(C(=O)NCCCn3ccnc3)cc2)CC(C)O1 (centres unmarked),11.7
16,CC(=O)NCCOc1ccc(C(=O)O)cc1,6.2
17,N#Cc1ccccc1OCCCN1CCC(Cc2ccccc2)CC1.O=C(O)C(=O)O,-83
18,CCN1/C(=C/c2cc[n+](C)cc2)C=Cc2cc(C)ccc21.[I-],-55.5
19,CC(=O)Nc1cc2c3c(c1)CCN3C(=O)CC2,22.9
20,O=C1CC(N2CCN(C/C=C/c3ccccc3)CC2)C(=O)N1Cc1cccs1 (centres unmarked),-50.8
